# Test results as given in publication PMC7862700, “An all-to-all approach to the identification of sequence-specific readers for epigenetic DNA modifications on cytosine”.
# Tests used:
# Assay in all cases: DAPPL (digital affinity profiling via proximity ligation, sequencing); 10 mM Tris-HCl pH 7.5, 50 mM NaCl, 1 mM DTT, 4% glycerol, room temperature, 30 min; GST-TFs on glutathione beads, 16-mer random dsDNA library, 0.1% formaldehyde crosslink after washing; high values mean tight binding
# Details in all cases: protein: recombinant; tags: N-terminal GST; dsDNA, one strand shown
# [1] = target: T1, ELK1 (Homo sapiens, UniProt P19419 1-428)
# T1 sequence: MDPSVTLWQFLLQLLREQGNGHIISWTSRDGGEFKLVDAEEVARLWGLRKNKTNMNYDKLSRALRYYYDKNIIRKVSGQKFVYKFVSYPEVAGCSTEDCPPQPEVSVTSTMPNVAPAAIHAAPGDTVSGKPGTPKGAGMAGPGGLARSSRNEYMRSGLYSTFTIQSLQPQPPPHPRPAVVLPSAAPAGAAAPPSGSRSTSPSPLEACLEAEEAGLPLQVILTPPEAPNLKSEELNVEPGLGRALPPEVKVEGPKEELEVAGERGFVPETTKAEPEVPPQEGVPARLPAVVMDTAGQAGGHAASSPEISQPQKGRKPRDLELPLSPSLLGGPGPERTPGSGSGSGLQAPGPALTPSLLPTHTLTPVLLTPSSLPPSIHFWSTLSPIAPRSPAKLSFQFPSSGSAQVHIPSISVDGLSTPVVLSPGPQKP
# In short: (§1)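 Human transcription factors were made in yeast as GST fusions, captured on glutathione beads and barcoded with DNA. With a tag-only sample included, the pool was incubated with 200 nmole of a random double-stranded 16-mer DNA library in Tris/NaCl/DTT/glycerol buffer at room temperature for 30 min, then crosslinked with 0.1% formaldehyde after washing, ligated by proximity, amplified and sequenced. For binding signal, each hexamer's read frequency for a factor is divided by its frequency for the tag-only sample.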
# [2] = target: T2, GABPA (Homo sapiens, UniProt Q06546 1-454)
# T2 sequence: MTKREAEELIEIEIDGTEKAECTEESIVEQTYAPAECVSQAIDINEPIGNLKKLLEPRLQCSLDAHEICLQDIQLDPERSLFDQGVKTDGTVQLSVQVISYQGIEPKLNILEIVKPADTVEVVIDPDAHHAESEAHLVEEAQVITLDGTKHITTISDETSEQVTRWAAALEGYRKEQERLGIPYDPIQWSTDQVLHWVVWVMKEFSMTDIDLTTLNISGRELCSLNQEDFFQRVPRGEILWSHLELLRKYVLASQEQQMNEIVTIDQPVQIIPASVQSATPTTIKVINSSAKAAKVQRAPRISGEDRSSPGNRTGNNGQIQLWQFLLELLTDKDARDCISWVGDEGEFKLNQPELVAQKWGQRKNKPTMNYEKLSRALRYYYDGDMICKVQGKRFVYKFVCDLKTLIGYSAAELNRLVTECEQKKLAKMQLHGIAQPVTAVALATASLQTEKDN
# In short: as §1
# [3] = target: ELF1 (Homo sapiens, UniProt P32519 1-619)
# In short: as §1
# [4] = target: T3, EHF (Homo sapiens, UniProt Q9NZC4 1-300)
# T3 sequence: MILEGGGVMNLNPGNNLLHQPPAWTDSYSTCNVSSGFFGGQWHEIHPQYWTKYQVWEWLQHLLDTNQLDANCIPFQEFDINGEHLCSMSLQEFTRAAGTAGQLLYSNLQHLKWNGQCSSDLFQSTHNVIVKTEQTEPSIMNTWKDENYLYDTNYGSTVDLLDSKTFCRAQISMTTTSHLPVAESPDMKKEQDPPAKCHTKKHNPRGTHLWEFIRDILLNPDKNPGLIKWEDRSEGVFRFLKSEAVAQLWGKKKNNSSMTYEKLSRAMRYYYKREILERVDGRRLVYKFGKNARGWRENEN
# In short: as §1
# [5] = target: SPIB (Homo sapiens, UniProt Q01892 1-262)
# In short: as §1
# [6] = target: T4, ELK3 (Homo sapiens, UniProt P41970 1-407)
# T4 sequence: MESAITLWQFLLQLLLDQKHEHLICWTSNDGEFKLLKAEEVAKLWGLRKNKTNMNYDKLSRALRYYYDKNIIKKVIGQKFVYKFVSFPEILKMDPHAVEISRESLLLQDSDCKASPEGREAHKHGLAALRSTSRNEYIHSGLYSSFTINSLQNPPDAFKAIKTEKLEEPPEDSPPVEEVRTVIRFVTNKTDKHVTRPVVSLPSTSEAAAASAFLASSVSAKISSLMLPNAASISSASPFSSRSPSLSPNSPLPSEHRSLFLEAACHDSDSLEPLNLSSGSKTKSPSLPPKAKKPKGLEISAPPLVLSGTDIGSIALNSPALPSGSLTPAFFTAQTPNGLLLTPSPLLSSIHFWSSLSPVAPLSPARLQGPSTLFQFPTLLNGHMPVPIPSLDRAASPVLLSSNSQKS
# In short: as §1
# [7] = target: T5, SPIC (Homo sapiens, UniProt Q8N5J4 1-248)
# T5 sequence: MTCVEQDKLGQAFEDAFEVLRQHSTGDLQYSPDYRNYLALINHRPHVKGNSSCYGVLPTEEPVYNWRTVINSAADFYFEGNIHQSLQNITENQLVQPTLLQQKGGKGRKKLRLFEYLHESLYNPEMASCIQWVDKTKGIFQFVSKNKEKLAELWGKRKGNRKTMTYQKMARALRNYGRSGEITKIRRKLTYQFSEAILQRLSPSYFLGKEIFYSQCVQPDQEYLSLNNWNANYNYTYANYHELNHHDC
# In short: as §1
# [8] = target: ELF4 (Homo sapiens, UniProt Q99607 1-663)
# In short: as §1
# [9] = target: T6, ELK4 (Homo sapiens, UniProt P28324-2 1-405)
# T6 sequence: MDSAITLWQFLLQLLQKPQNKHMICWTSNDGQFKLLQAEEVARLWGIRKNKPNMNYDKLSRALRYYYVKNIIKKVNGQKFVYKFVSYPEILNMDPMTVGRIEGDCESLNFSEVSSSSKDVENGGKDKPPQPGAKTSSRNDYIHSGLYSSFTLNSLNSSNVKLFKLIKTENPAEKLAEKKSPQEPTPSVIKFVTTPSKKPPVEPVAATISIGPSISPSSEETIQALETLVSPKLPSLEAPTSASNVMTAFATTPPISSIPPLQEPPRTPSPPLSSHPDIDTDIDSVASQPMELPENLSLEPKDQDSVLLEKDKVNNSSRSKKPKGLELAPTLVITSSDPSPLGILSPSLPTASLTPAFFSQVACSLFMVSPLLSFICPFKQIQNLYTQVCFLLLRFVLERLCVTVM
# In short: as §1
# [10] = target: T7, ELF3 (Homo sapiens, UniProt P78545 1-371)
# T7 sequence: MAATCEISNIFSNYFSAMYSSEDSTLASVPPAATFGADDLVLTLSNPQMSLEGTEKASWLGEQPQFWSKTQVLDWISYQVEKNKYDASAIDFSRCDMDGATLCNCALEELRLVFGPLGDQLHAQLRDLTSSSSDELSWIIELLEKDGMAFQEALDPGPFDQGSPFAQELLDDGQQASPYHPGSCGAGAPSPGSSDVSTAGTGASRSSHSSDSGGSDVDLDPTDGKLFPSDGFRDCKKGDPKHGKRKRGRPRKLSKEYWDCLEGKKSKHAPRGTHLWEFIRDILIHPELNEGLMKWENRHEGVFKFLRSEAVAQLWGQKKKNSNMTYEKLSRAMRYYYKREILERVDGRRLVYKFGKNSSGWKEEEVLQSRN
# In short: as §1
# [11] = target: ETV1 (Homo sapiens, UniProt P50549 1-477)
# In short: as §1
# [12] = target: T8, ETV3L (Homo sapiens, UniProt Q6ZN32 1-361)
# T8 sequence: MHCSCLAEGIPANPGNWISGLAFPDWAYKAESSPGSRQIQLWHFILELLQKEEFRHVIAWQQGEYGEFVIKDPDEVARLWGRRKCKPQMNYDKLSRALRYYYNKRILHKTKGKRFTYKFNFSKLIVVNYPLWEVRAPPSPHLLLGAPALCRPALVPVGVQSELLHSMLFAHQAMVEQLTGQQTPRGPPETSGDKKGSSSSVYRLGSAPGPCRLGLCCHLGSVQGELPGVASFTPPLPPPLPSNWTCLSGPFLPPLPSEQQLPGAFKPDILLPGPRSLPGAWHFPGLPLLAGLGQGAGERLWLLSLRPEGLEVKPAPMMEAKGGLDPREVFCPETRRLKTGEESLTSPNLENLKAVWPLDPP
# In short: as §1
# [13] = target: T9, ETS2 (Homo sapiens, UniProt P15036 1-469)
# T9 sequence: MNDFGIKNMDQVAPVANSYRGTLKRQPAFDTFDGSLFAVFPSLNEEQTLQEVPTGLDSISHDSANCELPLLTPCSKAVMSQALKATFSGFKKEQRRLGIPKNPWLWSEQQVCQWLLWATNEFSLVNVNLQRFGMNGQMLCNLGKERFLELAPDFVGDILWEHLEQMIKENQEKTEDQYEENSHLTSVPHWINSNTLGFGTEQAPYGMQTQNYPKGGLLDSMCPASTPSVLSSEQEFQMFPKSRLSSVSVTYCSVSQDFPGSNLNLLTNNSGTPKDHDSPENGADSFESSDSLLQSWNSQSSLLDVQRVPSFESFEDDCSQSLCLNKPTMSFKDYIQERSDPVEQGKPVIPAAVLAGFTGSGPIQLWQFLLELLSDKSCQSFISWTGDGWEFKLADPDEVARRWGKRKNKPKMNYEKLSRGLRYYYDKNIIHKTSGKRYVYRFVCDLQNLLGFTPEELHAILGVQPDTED
# In short: as §1
# [14] = target: T10, SPDEF (Homo sapiens, UniProt O95238 1-335)
# T10 sequence: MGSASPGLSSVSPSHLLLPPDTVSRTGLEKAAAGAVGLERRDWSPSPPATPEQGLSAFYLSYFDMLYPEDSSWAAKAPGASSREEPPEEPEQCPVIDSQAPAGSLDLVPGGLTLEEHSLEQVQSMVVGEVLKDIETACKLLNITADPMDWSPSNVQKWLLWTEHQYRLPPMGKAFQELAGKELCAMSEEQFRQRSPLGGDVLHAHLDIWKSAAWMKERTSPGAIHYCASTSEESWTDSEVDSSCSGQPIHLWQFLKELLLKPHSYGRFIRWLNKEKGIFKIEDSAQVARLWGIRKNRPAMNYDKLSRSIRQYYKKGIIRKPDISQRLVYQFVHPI
# In short: as §1
# [15] = target: T11, ETV7 (Homo sapiens, UniProt Q9Y603 1-341)
# T11 sequence: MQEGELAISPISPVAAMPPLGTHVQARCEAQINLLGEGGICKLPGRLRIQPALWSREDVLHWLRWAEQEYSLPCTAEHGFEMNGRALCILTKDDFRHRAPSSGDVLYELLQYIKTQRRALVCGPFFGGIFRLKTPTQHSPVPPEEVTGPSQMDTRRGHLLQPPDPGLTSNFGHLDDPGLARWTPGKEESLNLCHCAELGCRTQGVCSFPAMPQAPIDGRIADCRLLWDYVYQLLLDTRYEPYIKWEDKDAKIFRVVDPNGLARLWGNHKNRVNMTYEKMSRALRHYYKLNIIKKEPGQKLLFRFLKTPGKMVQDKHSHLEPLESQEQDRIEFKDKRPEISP
# In short: as §1
# [16] = target: T12, ETV3 (Homo sapiens, UniProt P41162-2 1-143)
# T12 sequence: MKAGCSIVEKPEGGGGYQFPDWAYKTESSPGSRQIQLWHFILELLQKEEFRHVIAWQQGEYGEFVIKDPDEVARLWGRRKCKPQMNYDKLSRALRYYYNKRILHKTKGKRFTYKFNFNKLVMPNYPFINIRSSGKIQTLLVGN
# In short: as §1
# [17] = target: ETV6 (Homo sapiens, UniProt P41212 1-452)
# In short: as §1
# ELF4, sequence (Q99607 whole entry): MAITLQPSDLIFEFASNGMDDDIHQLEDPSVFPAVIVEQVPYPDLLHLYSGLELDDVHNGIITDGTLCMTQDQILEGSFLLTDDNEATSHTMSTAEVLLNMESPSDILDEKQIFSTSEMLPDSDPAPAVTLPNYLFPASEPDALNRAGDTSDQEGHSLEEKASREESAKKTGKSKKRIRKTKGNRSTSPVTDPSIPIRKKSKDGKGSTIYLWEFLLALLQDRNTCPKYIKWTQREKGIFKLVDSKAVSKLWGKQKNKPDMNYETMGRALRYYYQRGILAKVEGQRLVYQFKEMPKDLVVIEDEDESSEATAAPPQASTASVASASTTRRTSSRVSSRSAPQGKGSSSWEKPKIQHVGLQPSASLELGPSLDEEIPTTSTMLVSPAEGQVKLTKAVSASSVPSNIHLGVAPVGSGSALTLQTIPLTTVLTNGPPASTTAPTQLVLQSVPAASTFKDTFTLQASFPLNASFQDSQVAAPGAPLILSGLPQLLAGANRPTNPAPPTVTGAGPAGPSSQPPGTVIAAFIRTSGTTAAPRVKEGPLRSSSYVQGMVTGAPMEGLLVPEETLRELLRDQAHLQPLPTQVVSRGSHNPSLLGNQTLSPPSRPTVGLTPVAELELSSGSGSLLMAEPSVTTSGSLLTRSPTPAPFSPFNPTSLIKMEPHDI
# ELF1, sequence (P32519 whole entry): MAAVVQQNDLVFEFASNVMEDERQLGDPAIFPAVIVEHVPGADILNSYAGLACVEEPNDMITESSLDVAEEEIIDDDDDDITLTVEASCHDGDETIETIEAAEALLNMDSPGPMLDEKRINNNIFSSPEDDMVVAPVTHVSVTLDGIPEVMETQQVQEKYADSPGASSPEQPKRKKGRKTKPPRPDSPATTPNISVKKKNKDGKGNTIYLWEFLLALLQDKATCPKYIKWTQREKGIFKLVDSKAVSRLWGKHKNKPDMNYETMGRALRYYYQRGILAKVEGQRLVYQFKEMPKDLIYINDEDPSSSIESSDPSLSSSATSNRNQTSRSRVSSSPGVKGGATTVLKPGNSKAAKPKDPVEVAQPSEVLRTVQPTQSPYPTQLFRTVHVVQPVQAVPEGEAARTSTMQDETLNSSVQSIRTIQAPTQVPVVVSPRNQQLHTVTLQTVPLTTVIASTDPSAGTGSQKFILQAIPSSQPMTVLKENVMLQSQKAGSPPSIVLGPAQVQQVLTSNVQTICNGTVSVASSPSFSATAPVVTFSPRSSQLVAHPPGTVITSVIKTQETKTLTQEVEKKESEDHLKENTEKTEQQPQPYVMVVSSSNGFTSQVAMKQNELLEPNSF
# SPIB, sequence (Q01892 whole entry): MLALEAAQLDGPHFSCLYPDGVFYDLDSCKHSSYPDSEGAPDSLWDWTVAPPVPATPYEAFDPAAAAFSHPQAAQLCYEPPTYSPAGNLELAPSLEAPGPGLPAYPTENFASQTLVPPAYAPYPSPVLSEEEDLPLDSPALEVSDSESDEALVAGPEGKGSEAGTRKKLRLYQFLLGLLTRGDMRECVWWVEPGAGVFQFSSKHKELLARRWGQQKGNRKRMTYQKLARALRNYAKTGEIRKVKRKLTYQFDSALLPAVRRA
# ETV6, sequence (P41212 whole entry): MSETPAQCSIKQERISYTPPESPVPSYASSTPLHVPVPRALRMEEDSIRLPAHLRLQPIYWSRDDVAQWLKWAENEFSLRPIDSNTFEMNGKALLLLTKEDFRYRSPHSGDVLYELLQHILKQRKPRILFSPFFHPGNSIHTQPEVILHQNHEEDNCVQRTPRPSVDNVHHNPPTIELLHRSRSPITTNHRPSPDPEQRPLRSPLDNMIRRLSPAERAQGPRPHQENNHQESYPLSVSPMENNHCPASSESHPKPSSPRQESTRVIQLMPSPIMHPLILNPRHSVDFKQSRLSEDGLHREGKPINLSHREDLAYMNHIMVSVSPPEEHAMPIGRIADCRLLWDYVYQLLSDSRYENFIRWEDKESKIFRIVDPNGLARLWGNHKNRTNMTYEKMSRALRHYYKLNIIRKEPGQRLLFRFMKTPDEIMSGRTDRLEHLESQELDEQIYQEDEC
# ETV1, sequence (P50549 whole entry): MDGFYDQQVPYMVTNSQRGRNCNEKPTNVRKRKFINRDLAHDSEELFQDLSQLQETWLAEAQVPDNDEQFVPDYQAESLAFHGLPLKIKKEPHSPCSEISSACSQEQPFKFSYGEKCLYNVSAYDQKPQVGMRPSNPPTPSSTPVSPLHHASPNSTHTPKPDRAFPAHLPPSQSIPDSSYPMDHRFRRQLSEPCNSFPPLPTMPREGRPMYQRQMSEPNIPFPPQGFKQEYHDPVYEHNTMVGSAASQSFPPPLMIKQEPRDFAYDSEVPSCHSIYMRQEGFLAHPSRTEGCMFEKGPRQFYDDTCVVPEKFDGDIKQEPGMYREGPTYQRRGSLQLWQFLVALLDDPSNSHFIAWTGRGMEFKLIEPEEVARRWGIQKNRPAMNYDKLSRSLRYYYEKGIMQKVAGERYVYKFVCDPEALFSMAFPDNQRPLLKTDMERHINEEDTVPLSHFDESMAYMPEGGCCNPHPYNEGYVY
sequence,measurement,setting,value
TAGATA,binding signal,[1],"1.03 fold enrichment (6-mer frequency, TF over GST control)"
same,binding signal,[2],"1.1 fold enrichment (6-mer frequency, TF over GST control)"
same,binding signal,[3],"1.06 fold enrichment (6-mer frequency, TF over GST control)"
same,binding signal,[4],"1.06 fold enrichment (6-mer frequency, TF over GST control)"
same,binding signal,[5],"1.05 fold enrichment (6-mer frequency, TF over GST control)"
same,binding signal,[6],"1.02 fold enrichment (6-mer frequency, TF over GST control)"
same,binding signal,[7],"1.17 fold enrichment (6-mer frequency, TF over GST control)"
same,binding signal,[8],"1.07 fold enrichment (6-mer frequency, TF over GST control)"
same,binding signal,[9],"1.08 fold enrichment (6-mer frequency, TF over GST control)"
same,binding signal,[10],"1.08 fold enrichment (6-mer frequency, TF over GST control)"
same,binding signal,[11],"1.06 fold enrichment (6-mer frequency, TF over GST control)"
same,binding signal,[12],"1.12 fold enrichment (6-mer frequency, TF over GST control)"
same,binding signal,[13],"1.05 fold enrichment (6-mer frequency, TF over GST control)"
same,binding signal,[14],"1.06 fold enrichment (6-mer frequency, TF over GST control)"
same,binding signal,[15],"1.02 fold enrichment (6-mer frequency, TF over GST control)"
same,binding signal,[16],"1.01 fold enrichment (6-mer frequency, TF over GST control)"
same,binding signal,[17],"1.01 fold enrichment (6-mer frequency, TF over GST control)"
